# Screening data from PubChem BioAssay.
# This is a sample that favours compounds with a hit; in the whole collection about 12% have one here.
# JMJD2A Tudor inh: blocks the human JMJD2A Tudor domain; Potency, µM (doses to about 114 µM), without a hit: top-dose activity change, negative = inhibition, hits mostly inhibitors; AlphaScreen JMJD2A-Tudor / H3K4me3 peptide binding; O75164; 390,000 compounds, 4.4% hits; AID 504339; further: on the % scale 0 is the no-effect control and ±100 the full control effect; nearly all actives have a fitted effect of over 50% in size
# TDP1 block: blocks human tyrosyl-DNA phosphodiesterase 1; Q9NUW8; recombinant TDP1, AlphaScreen DNA substrate cleavage; Potency, µM (series often up to 130 µM), without a hit: top-dose activity change, negative = inhibition, usual class: inhibitors; 350,000 compounds, 0.28% hits; AID 485290; further: on the % scale 0 is the no-effect control and ±100 the full control effect; nearly all actives have a fitted effect of over 40% in size
#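 Compounds were preincubated with Tdp1 (1 nM final) for 15 min at room temperature before substrate (15 nM final) started a 5 min reaction; beads (10 ug/ml final) were then added for 10 min before AlphaScreen detection.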
# G9a block: blocks human histone lysine methyltransferase G9a; Potency, µM (doses to about 102 µM), for the others: at the highest dose activity, negative = inhibition, usual class: inhibitors; G9a H3K9 monomethylation, AlphaScreen, 2 h; AID 504332; 350,000 compounds, 8.8% hits; Q96KQ7; further: on the % scale 0 is the no-effect control and ±100 the full control effect; nearly all actives have a fitted effect of over 75% in size
# Target sequence (Q96KQ7 913-1193 limits assumed): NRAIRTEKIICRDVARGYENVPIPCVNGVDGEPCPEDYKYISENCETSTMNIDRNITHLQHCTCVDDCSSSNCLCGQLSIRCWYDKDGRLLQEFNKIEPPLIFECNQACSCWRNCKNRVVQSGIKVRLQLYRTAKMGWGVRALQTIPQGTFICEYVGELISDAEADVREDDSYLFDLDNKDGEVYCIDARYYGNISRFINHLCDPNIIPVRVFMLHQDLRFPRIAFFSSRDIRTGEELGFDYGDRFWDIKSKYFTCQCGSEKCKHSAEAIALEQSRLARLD
#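 Compounds were preincubated with 20 nM G9a for 15 min, after which biotinylated H3K9 peptide (500 nM) and SAM (20 uM) started a 2 h room-temperature reaction. Monomethylated product was quantified by antibody-based AlphaScreen chemiluminescence.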
# HP1b chromo inh: blocks HP1-beta chromodomain binding to methylated histone tails. P83916. AlphaScreen HP1-beta / biotin-H3K9me3 peptide binding. Potency, µM (titrated, usually from 114 µM), without a hit: at the highest dose activity change, negative = inhibition, most hits filed as inhibitors. 390,000 compounds, 0.56% hits. AID 540317; further: nearly all actives have a fitted effect of over 70% in size
# Target sequence (P83916 whole entry, looked up): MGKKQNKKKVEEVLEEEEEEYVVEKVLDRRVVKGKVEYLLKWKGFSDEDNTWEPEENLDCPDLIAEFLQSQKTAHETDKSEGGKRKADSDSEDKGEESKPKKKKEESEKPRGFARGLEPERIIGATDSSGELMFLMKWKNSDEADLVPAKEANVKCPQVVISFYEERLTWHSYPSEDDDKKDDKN
#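 AlphaScreen: HP1-beta (50 nM) preformed 30 min with biotin-H3(1-18)K9me3 peptide (50 nM) in PBS pH 7.4, 0.01% Tween-20. Compound added for 30 min at RT, then streptavidin donor/nickel chelate acceptor beads (10 ug/mL) for 30 min.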
# BAZ2B inh: blocks human BAZ2B | 360,000 compounds, 4.4% hits | Potency, µM (series often up to 114 µM), for the others: at the top dose activity change, negative = inhibition, actives largely listed as inhibitors | AlphaScreen BAZ2B-H3K14Ac peptide displacement | AID 504333; further: on the % scale 0 is the no-effect control and ±100 the full control effect; nearly all actives have a fitted effect of over 60% in size
#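 Complex of BAZ2B and biotin-H3K14Ac (50 nM apiece) forms over 30 min at RT, then faces library compounds up to 110 uM for another 30 min; AlphaScreen beads added, 20 min dark incubation, luminescence read.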
# Sfp inh: Sfp phosphopantetheinyl transferase inhibition. Biochemical Sfp PPTase activity, qHTS. Q9F4F7. Potency, µM, without a hit: largest response in the series, negative = inhibition, actives largely listed as inhibitors. AID 1490. 310,000 compounds, 3.5% hits;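 further: the enzyme is Sfp with the accession as filed and its product quenches rhodamine fluorescence; 0% = enzyme reaction without inhibitor and -100% = no enzyme wells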
#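 Fluorescence-quenching assay with 15 nM Sfp, 5 uM rhodamine-CoA and 12.5 uM BHQ-2-labelled ybbR peptide in pH 7.6 Hepes/MgCl2 buffer. Enzyme was pre-incubated with compound for 15 min at room temperature. Rate was taken from the 30-min fluorescence change (525/598 nm).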
# Active calls of the source: *; ? = inconclusive; . = no result given; [ ] = another dose, or the depositor's remark. The call rests on the fitted dose curve; in most records, active means well fitted curve in the direction sought with a large enough effect; inconclusive means small, poorly fitted or top-dose-only effect, or another doubt; inactive means no such curve, though single readings can be large; an effect the other way counts as inactive or inconclusive. Potency means the concentration at half of the fitted maximal effect.
SMILES,JMJD2A Tudor inh,TDP1 block,G9a block,HP1b chromo inh,BAZ2B inh,Sfp inh
Cc1cccc(N(C)S(=O)(=O)c2c(C)noc2C)c1,4.6%,0.9%,20.5%,18.6%[57 µM],14.9%,7.1%
CN(CCOCCOc1ccc2ccccc2c1)Cc1ccccc1,-17.5%,-2.8%,3.5%[59 µM],73.7%,-15.3%,1.4%
CC(=O)c1c(C)oc2ccc(N(C(=O)Oc3ccccc3)S(=O)(=O)c3ccccc3)cc12,-26.8%,2.2%[12.3 µM],?,16.3%,1.4%,.
CCN(CC)C(=O)[C@H]1C[C@H](CC(=O)NC(C)(C)C)C(=O)N2CCc3c([nH]c4cc(-c5ccco5)ccc34)[C@]12C,?,2.4%[56.1 µM],.,2.8%,.,.
NNC(=S)NC1CCS(=O)(=O)C1 (centres undefined),?,7.7%,.,?,15.7%,8.91µM*
O=C(CSc1nc2scc(-c3ccccc3)c2c(=O)[nH]1)N1CCCCC1,-9.2%,-2.7%,50.1µM*,14.4%,-26.8%,-9.4%
Cc1cccc(C(=O)NC(=S)Nc2ccc(N3CCOCC3)cc2)c1,?,9.5%,7.94µM*,?,31.6µM*,-6.7%
Cc1ccc(CN2C(=O)N/C(=C/c3ccc4c(c3)n(C)c(=O)n4C)C2=O)cc1,.,6.1%,20.3%,.,?,-3.0%
Cc1cccc(C)c1NC(=S)/N=C/N(C)C,14.1µM*,-10.8%,-12.4%[59 µM],-22.4%,-6.7%,-1.1%
Cc1nc(C)n(CC(=O)N2CCCC(C(=O)c3ccc(C(F)(F)F)cc3)C2)n1 (centres undefined),-3.0%,.,2.2%,34.0%,-1.3%,10.1%
O=[N+]([O-])c1cccc(-c2nc(Oc3ccc(Cl)cc3)c3ccccc3n2)c1,.,0.0%,11.2µM*,.,?,-29.6%
CCCOc1ccc(Cc2c(COCC)[nH]c(=S)[nH]c2=O)cc1,-20.3%,-3.0%,44.7µM*,3.4%,-15.8%,5.8%
Cc1cccc(-n2c(-c3csc(C)c3C)n[nH]c2=S)c1,22.4µM*,0.0%,1.12µM*,-1.8%,-11.4%,2.2%
COc1cc(Nc2nc3ccccc3nc2NS(=O)(=O)c2ccc([N+](=O)[O-])cc2)cc(OC)c1OC,?,8.5%,.,-25.1%,7.94µM*,18.0%
CC(=O)/C(=N\Nc1ccccc1)Sc1nnc(-c2ccccc2)n1-c1ccccc1,31.6µM*,5.3%,10µM*,52.5%,-10.8%,-26.9%
N#Cc1c(N)sc(=S)c2c1CCN(Cc1ccccc1)C2,.,11.6%,?,.,79.4µM*,3.55µM*
COc1cc(C)c(Cl)cc1S(=O)(=O)NCCc1c(C)[nH]c2ccccc12,?,13.6%,-29.7%[59 µM],-10.5%,31.6µM*,.
Cn1nnnc1SCCCNCc1ccccc1OCc1ccccc1Cl,-16.6%,0.5%,-32.8%[59 µM],26.3%,-12.0%,.
Cc1ccccc1OCC(=O)Nc1nc(-c2ccncc2)cs1,-9.0%,0.7%,-6.7%[2.33 µM],22.5%,9.2%,.
Cn1cccc1/C=N/n1c(-c2ccc(C(C)(C)C)cc2)n[nH]c1=S,50.1µM*,9.6%,7.94µM*,50.1µM*,44.7µM*,-2.0%
O=C(CNCCCO)Nc1cc(C(F)(F)F)cc(NC(=O)CNCCCO)c1Cl,-12.0%,1.8%,11.2µM*,34.4%,10.3%,4.7%
CN(c1ccc(F)cc1)S(=O)(=O)N1CCCC(C(=O)NCc2cccc(Br)c2)C1 (centres undefined),13.2%,-12.8%,7.1%[59 µM],67.2%,-3.8%,.
CCn1c(C)c(C)c2cc(C(=O)NCc3ccc(F)cc3)ccc21,?,13.2%,-36.2%[59 µM],-1.9%,?,.
CNc1ccc(O)cc1,.,14.9%,.,.,.,.
Cc1ccc(-c2cc(-c3coc4ccccc4c3=O)c3c(n2)-c2ccccc2OC3)cc1,-22.0%,3.2%,-1.4%[59 µM],24.3%,-29.1%,.
SMILES,JMJD2A Tudor inh,TDP1 block,G9a block,HP1b chromo inh,BAZ2B inh,Sfp inh
Cc1ccccc1CN1CCN(Cc2ccc3cccc(F)c3n2)CC1CCO (centres undefined),-29.5%,2.4%,13.0%,16.5%,-15.7%,4.3%
COc1ccc(Cl)cc1NC(=O)C1CCCN(c2ncnc3onc(C)c23)C1 (centres undefined),-11.7%,4.2%,-6.5%[59 µM],98.5%,51.6%[57.1 µM],.
COc1cc(CCN2C(=O)N[C@@H](c3ccccc3)C(C(C)=O)=C2C)cc(OC)c1OC,.,1.9%,.,.,.,-16.9%
CCCCN(Cc1cc2cc(C)ccc2[nH]c1=O)C(=O)c1ccccn1,-5.8%,.,2.9%,37.7%,-0.5%,13.1%
O=C(c1ccccc1)c1c(O)cc(-c2ccccc2)oc1=O,?,0.0%,?,?,56.2µM*,13.0%
O=C(CNCc1ccccn1)Nc1ccc([N+](=O)[O-])cc1C(=O)Nc1ccccc1F,44.7µM*,-4.4%,13.2%,12.6%,17.8µM*,3.3%
CC1(C)Cc2c(c(=S)nc(-c3ccccc3)n2CCOCCO)CO1,-13.2%,-2.0%,-43.2%[59 µM],34.8%,-23.3%,-6.1%
Cc1cccc(N2CC(C(=O)Nc3nnc(SCCN4CCOCC4)s3)CC2=O)c1 (centres undefined),-35.6%,0.5%,?,5.1%,6.9%,?
Cc1ccc(S(=O)(=O)N(C)CC(=O)N2CCOCC2)cc1,79.4µM*,2.3%,3.6%[59 µM],?,-6.2%,-5.0%
COc1ccc(NC(=O)C/C(C)=N/NC(=O)c2ccco2)c([N+](=O)[O-])c1,-14.3%,11.3%,44.7µM*,15.8%,-10.4%,-1.7%
COc1ccc(/C(C)=N/Nc2ccccc2Cl)c(O)c1,?,39.8µM*,1µM*,-18.3%,?,?
O=C(O)CN(CCN(CC(=O)O)CC(=O)O)CCN(CC(=O)O)CC(=O)O,.,10.2%[56.1 µM],-10.6%[59 µM],.,.,23.2%
CC1CCN(C(=O)CC2C(=O)Nc3c2c(=O)n(C)c(=O)n3Cc2ccccc2)CC1 (centres undefined),-6.0%,7.3%,8.91µM*,18.1%,23.1%,-9.1%
Cc1ccc(N2CC(C(=O)Nc3nnc(SCc4ccccn4)s3)CC2=O)cc1 (centres undefined),-13.2%,2.9%,44.7µM*,30.3%,-4.2%,17.5%
CC(O)(C#CCN1CCCCCC1)c1ccccc1 (centres undefined),-20.3%[11.4 µM],3.0%,50.1µM*,4.6%,2.0%,5.9%
C#CCOCCOCCOCCNc1nc(N2CCN(C(=O)[C@H](CCC(=O)O)n3cc(C(N)CO)nn3)CC2)nc(N2CCN(C(=O)[C@H](Cc3cc4ccccc4[nH]3)n3cc(C(N)[C@H](C)CC)nn3)CC2)n1 (some centres undefined),44.7µM*,2.6%,-0.7%[12.7 µM],13.2%,50.1µM*,?
CCc1cc2cc(C)c(C)cc2nc1SCC(=O)NNC(=O)c1ccco1,-6.6%,-3.2%,19.0%,17.7%,7.3%,8.2%
